From PubChem BioAssay come the findings set out here.

Each structure is given as a SMILES string. “And” between values parts separate entries of the source, which are not always exact repeats. Identical values can stand only once. The source made the active and inactive calls.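 How the source made its calls, unless noted: active means compounds whose cell count with miR-34 switched on is under 0.7 times the count with it off; inactive means the rest.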

The nature of experiment [1]: hESC survival regulators, cell-based (AID 493140; call rule not given here;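 further: cells exposed to compounds for four days before counting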). To be noted: human embryonic stem cell survival screen; stronger effect = higher value.
Experiment [2] is described as follows: liver-stage malaria parasite growth inhibition, primary screen, cell-based, HepG2, luciferase luminescence, HepG2 viability (AID 624349; in the data active means parasite load remaining mostly below about 12%, no sharp cut-off; inactive means mostly above about 10%;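 further: 100% = mean of DMSO negative control wells on the same plate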). To be noted: P. berghei liver stage in HepG2, luciferase luminescence, concentration not given here; parasite load remaining: stronger effect = lower value; viability: measured here: HepG2 viability without parasites.
Experiment [3] in a line: differential killing of epithelial or mesenchymal cells, primary screen, imaging, PC-3E GFP, TEM4-18 mCherry, co-culture (AID 1345086;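 active means compounds killing one labelled cell type while sparing the other, by normalised counts and ratio limits, not self-fluorescent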;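 on all read-outs here: cells exposed to compound for 72 h before imaging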;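 on red/green cell ratio (normalised): normalised mesenchymal count divided by normalised epithelial count so high means epithelial killing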). To be noted: imaging cell counts, at 1 µM; for red/green cell ratio (normalised): actives lie on both sides, counts scaled to control wells, 1 = unselective.
A short description of experiment [4]: sensitizers of A549 cells to miR-34 induction, primary screen, imaging, A549 dox-inducible miR-34, nuclei and caspase counts (AID 1347080). To be noted: A549 miR-34 inducible, Hoechst nuclei count, 48 h.
The nature of experiment [5]: survival rescue of mitochondrial mutant cells in low glucose, primary screen, MELAS cybrids, Rieske KO mouse fibroblasts, CellTiter-Glo (AID 1508586;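 active means mean z-score across replicates of 1.96 or higher in either the MELAS or the Rieske mutant cell line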;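 further: z relative to plate mean and SD of compound and empty wells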).
For experiment [6], the target named is NAD(+) hydrolase SARM1 (Homo sapiens) (UniProt Q6SZW1). Description: SARM1 TIR NADase inhibitors, cell lysate, NAD-Glo luminescence (AID 1508614;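 active means compound whose remaining NAD level is above about 45 nM, limit read from the data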). To be noted: SAM-TIR HEK293T lysate NADase, at 1 µM, stronger effect = higher value.
NAD(+) hydrolase SARM1 (Homo sapiens), sequence (Q6SZW1 whole entry, looked up): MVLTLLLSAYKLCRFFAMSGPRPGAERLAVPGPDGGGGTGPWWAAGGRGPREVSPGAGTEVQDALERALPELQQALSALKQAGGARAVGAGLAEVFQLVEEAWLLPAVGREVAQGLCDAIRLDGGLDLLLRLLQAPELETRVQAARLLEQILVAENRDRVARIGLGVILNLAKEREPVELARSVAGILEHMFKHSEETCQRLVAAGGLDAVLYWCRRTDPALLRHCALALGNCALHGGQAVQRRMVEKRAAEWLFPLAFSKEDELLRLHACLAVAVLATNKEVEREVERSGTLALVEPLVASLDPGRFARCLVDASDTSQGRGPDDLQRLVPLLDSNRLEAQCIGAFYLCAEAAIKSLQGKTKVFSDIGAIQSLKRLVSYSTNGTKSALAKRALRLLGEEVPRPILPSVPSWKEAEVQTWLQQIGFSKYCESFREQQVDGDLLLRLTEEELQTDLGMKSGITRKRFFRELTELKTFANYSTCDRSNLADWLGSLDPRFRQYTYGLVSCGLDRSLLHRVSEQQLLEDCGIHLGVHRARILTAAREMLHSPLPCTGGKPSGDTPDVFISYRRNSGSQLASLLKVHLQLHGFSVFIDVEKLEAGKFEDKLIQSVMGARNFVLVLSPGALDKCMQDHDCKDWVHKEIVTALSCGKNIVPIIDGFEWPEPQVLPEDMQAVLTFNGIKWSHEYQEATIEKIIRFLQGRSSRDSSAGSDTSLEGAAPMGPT
Experiment [7] can be described thus: viability rescue of complex I mutant cybrids, primary screen, cell-based, galactose medium, ATP luminescence (AID 1645843;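 active means z-score of at least 1.8 in each of two replicates, scored against plate mean and spread of sample wells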;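 further: positive z means more ATP and so rescue of galactose-driven cybrid death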). To be noted: complex I mutant cybrid cells, 72 h, stronger effect = higher value.
Where [8] appears, read: measured here: epithelial PC-3E GFP cell survival.
Setting [9] is: measured here: mesenchymal TEM4-18 mCherry cell survival.
The mark [10] stands for this setting: stronger effect = lower value, cell number ratio, induced over uninduced.
Setting [11] is: measured here: relative caspase fold change +Dox/-Dox.
Setting [12] is: measured here: total cells with miR-34 induction, stronger effect = lower value.
[13] abbreviates: measured here: total cells without miR-34 induction.
Where [14] appears, read: MELAS cybrid survival, CellTiter-Glo 48 h, stronger effect = higher value.
[15] abbreviates: Rieske KO mouse fibroblast survival, CellTiter-Glo 72 h.

`NC(N)=NCC1COC2(CCCCC2)O1` (stereo not drawn): the survival in experiment [1] was 5.58 (inactive). Moreover, the parasite load remaining in experiment [2] is 70.3% (inactive). Besides, the viability in experiment [2] was found to be 91.8%. The red/green cell ratio (normalised) in experiment [3] was 1.08 (inactive). For the same compound, the normalised cell number was found to be 1.11 in experiment [3] (setting [8]) and 1.2 in experiment [3] (setting [9]). Also, the fold change in experiment [4] (setting [10]) is 0.907 (inactive); in experiment [4] (setting [11]), 1.21. In addition, the values for the cell count in experiment [4] (setting [12]) and in experiment [4] (setting [13]) were 9550 and 10500, respectively. Further, the z-score in experiment [5] (setting [14]) is 0.764 (inactive); in experiment [5] (setting [15]), 0.202. In addition, in experiment [6], the remaining NAD was 10 nM (inactive).
Regarding `CC(CCc1ccc(O)cc1)NCC(O)c1ccc(O)cc1` (stereo not drawn), in experiment [2], the parasite load remaining is 46.7% (inactive). Also, the viability in experiment [2] was found to be 106%. Moreover, the red/green cell ratio (normalised) in experiment [3] is 0.98 (inactive). The normalised cell number in experiment [3] (setting [8]) was found to be 0.86; in experiment [3] (setting [9]), 0.84. The fold change in experiment [4] (setting [10]) was 0.934 (inactive) and 0.886 (inactive); in experiment [4] (setting [11]) it was 0.997 and 0.914. Besides, the cell count in experiment [4] (setting [12]) is 8460 and 9910; in experiment [4] (setting [13]), 9050 and 11200. For the same compound, the z-score in experiment [5] (setting [14]) is 0.268 (inactive); in experiment [5] (setting [15]), 0.193; in experiment [7], 0.065 (inactive). The remaining NAD in experiment [6] is 10 nM (inactive).
In the case of `NC(=O)C(c1ccccc1)(c1ccccc1)C1CCN(CCc2ccc3c(c2)CCO3)C1` (stereo not drawn), the red/green cell ratio (normalised) in experiment [3] is 1.14 (inactive). Besides, the normalised cell number stood at 1.01 in experiment [3] (setting [8]) and 1.15 in experiment [3] (setting [9]). Moreover, the fold change in experiment [4] (setting [10]) is 0.961 (inactive) and 0.867 (inactive) and 0.884 (inactive); in experiment [4] (setting [11]) it was 1.17 and 0.544 and 0.774. The cell count in experiment [4] (setting [12]) is 7990 and 7300 and 7280; in experiment [4] (setting [13]) it was 8310 and 8420 and 8230. Besides, the z-score is 0.59 (inactive) and -0.239 (inactive) in experiment [5] (setting [14]); 0.395 and -0.187 in experiment [5] (setting [15]); -0.58 (inactive) in experiment [7].
Take `O=C1c2ccccc2C(=O)C1c1ccc(Cl)cc1`: the red/green cell ratio (normalised) in experiment [3] is 0.87 (inactive). Further, the normalised cell number in experiment [3] (setting [8]) came to 1.18; in experiment [3] (setting [9]), 1.03. Moreover, the values for the fold change in experiment [4] (setting [10]) and in experiment [4] (setting [11]) were 0.921 (inactive) and 1.21, respectively. For the same compound, the cell count in experiment [4] (setting [12]) came to 7610; in experiment [4] (setting [13]) it was 8270. Further, the remaining NAD in experiment [6] was 10 nM (inactive).
Take `Cc1c(O)c(=O)n(-c2ccccc2)n1C`: in experiment [1], the survival is 23.9 (inactive). Further, the parasite load remaining in experiment [2] is 37.6% (inactive) and 51.4% (inactive). Also, the viability in experiment [2] was 95.8% and 94.4%. Moreover, in experiment [3], the red/green cell ratio (normalised) is 0.78 (inactive). The figures for the normalised cell number in experiment [3] (setting [8]) and in experiment [3] (setting [9]) were 1.09 and 0.85, respectively. Further, the fold change in experiment [4] (setting [10]) was 0.946 (inactive); in experiment [4] (setting [11]) it was 1.41. For the same compound, the cell count is 8310 in experiment [4] (setting [12]) and 8790 in experiment [4] (setting [13]). The z-score in experiment [5] (setting [14]) is 0.46 (inactive); in experiment [5] (setting [15]), -0.0513.
As for `Nc1ccccc1S(N)(=O)=O`, the survival in experiment [1] was 5.17 (inactive). Also, the parasite load remaining in experiment [2] is 63.3% (inactive). Further, the viability in experiment [2] turned out to be 93.8%. Further, the red/green cell ratio (normalised) in experiment [3] was 0.77 (inactive). In addition, the normalised cell number in experiment [3] (setting [8]) amounted to 1.18; in experiment [3] (setting [9]), 0.91. Moreover, the fold change in experiment [4] (setting [10]) was 0.888 (inactive); in experiment [4] (setting [11]), 1.35. In addition, the cell count came to 9840 in experiment [4] (setting [12]) and 11100 in experiment [4] (setting [13]). In addition, the z-score in experiment [5] (setting [14]) was 0.695 (inactive); in experiment [5] (setting [15]), -0.362.
Regarding `Cc1c(C)c2c(c(C)c1O)CCC(C)(C(=O)O)O2` (stereo not drawn), the survival in experiment [1] was 0.667 (inactive). Further, the parasite load remaining in experiment [2] is 201% (inactive) and 66.3% (inactive). Besides, the viability in experiment [2] was 117% and 76.7%. In addition, the red/green cell ratio (normalised) in experiment [3] was 0.84 (inactive). For the same compound, the normalised cell number in experiment [3] (setting [8]) worked out at 1.17; in experiment [3] (setting [9]) it was 0.98. In addition, the results for the fold change in experiment [4] (setting [10]) and in experiment [4] (setting [11]) were 0.854 (inactive) and 1.44, respectively. Moreover, the values for the cell count in experiment [4] (setting [12]) and in experiment [4] (setting [13]) were 8370 and 9800, respectively. The figures for the z-score in experiment [5] (setting [14]) and in experiment [5] (setting [15]) were -0.259 (inactive) and -0.0183, respectively.
Consider `CC(C)[C@H](N)C(=O)OCC(CO)OCn1cnc2c(=O)[nH]c(N)nc21` (stereo partly drawn), for which the red/green cell ratio (normalised) in experiment [3] is 0.79 (inactive). Moreover, the values for the normalised cell number in experiment [3] (setting [8]) and in experiment [3] (setting [9]) were 1.28 and 1.01, respectively. For the same compound, the fold change in experiment [4] (setting [10]) was 0.935 (inactive); in experiment [4] (setting [11]) it was 0.843. Further, the values for the cell count in experiment [4] (setting [12]) and in experiment [4] (setting [13]) were 8710 and 9320, respectively. The remaining NAD in experiment [6] was 10 nM (inactive).
As for `OCc1ccccc1`, in experiment [3], the red/green cell ratio (normalised) is 0.94 (inactive). The normalised cell number in experiment [3] (setting [8]) was determined as 1.12; in experiment [3] (setting [9]), 1.05. The values for the fold change in experiment [4] (setting [10]) and in experiment [4] (setting [11]) were 0.891 (inactive) and 0.934, respectively. For the same compound, the cell count in experiment [4] (setting [12]) was determined as 8280; in experiment [4] (setting [13]) it was 9290. In addition, the remaining NAD in experiment [6] is 10 nM (inactive).
With `C[N+](C)(CCOc1ccccc1)Cc1ccccc1`, the parasite load remaining in experiment [2] was 72.5% (inactive) and 56.2% (inactive). For the same compound, the viability in experiment [2] was 93.8% and 115%. The red/green cell ratio (normalised) in experiment [3] was 0.65 (inactive). The normalised cell number in experiment [3] (setting [8]) worked out at 1.19; in experiment [3] (setting [9]), 0.77. Further, the fold change is 0.899 (inactive) and 0.879 (inactive) in experiment [4] (setting [10]); 1.23 and 5.07 in experiment [4] (setting [11]). The cell count was 9230 and 11800 in experiment [4] (setting [12]); 10300 and 13400 in experiment [4] (setting [13]). Also, the z-score in experiment [5] (setting [14]) was 0.608 (inactive); in experiment [5] (setting [15]), 0.271. In addition, in experiment [6], the remaining NAD was 10 nM (inactive).
